# Source: PubChem BioAssay (NCATS)
# Results filed as inconclusive are left out. Activity calls are given as the source filed them. Unless noted, the call rests on the fitted dose curve; in most records, active means well fitted curve in the direction sought with a large enough effect; inconclusive means small, poorly fitted or top-dose-only effect, or another doubt; inactive means no such curve, though single readings can be large; an effect the other way counts as inactive or inconclusive.
# What was measured:
# [1] = biological target: Cytochrome P450 1A2 (Homo sapiens) (UniProt P05177); experiment: p450-cyp1a2 (AID 410; calls by dose curve; further: potency means the concentration at half of the fitted maximal effect;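 on activity change, negative = inhibition: -100% = full effect of reference inhibitor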)
# Chain of Cytochrome P450 1A2 (Homo sapiens) (P05177 whole entry, looked up): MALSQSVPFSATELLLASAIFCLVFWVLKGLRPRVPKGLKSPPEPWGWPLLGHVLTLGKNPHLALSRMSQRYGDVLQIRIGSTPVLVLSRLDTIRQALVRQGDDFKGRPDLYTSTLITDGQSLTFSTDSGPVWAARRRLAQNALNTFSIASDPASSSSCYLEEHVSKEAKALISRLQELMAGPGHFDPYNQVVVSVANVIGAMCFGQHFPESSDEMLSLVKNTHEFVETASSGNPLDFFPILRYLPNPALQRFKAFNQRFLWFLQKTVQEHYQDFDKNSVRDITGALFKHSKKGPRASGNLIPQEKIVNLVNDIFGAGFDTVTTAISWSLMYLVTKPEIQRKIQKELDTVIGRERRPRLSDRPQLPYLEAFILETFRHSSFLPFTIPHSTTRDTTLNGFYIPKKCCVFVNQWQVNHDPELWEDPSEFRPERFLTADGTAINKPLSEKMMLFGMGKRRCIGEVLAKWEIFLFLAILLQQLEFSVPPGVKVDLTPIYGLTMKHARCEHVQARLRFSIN
# Method in brief: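 Luminescent readout of luciferin formed from Luciferin-ME by human CYP1A2; data normalized against complete inhibition by 57 uM furafylline. Enzyme 20nM, substrate 100uM at Km, 100mM KPO4 buffer, 60 min reaction at room temperature.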
# [2] = biological target: Glucocorticoid receptor (Homo sapiens) (UniProt P04150); experiment: GR-GFP Redistribution (AID 450;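 active means compounds whose dose series gives a full or clear partial fitted curve of increased nuclear translocation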; further: potency means the concentration at half of the fitted maximal effect); details: U2OS GR-GFP nuclear translocation, laser cytometry, 2 h
# Chain of Glucocorticoid receptor (Homo sapiens) (P04150 whole entry, looked up, the tested form may be a part): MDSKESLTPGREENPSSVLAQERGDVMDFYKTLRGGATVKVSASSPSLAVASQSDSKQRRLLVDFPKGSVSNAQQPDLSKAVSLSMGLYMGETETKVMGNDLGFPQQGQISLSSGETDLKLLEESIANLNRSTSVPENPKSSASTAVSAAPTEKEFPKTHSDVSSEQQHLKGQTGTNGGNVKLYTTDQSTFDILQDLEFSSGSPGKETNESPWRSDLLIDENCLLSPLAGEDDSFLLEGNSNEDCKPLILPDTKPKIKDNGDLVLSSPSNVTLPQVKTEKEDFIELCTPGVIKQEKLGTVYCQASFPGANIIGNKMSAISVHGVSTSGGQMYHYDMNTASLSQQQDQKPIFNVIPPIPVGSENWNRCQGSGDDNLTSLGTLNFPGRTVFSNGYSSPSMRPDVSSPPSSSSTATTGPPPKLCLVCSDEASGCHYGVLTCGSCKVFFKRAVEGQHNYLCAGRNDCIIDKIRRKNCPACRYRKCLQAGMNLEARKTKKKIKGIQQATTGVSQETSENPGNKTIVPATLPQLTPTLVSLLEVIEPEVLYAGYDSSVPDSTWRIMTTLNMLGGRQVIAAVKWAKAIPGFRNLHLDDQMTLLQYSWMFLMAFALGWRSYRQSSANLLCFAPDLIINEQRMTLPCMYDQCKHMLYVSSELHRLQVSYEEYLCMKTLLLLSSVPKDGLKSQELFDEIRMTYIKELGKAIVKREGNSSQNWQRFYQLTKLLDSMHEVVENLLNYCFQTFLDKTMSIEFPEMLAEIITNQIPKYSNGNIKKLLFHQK
# [3] = biological target: Glucocorticoid receptor (Homo sapiens) (UniProt P04150); experiment: GR-EFC Redistribution (AID 451; calls by dose curve; further: potency means the concentration at half of the fitted maximal effect); details: CHO-K1 GR-EFC translocation, beta-gal luminescence, 2 h
# Method in brief: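 CHO-K1 cells stably expressing nuclear-localized β-gal enzyme acceptor and GR fused C-terminally to the enzyme donor fragment; ligand-driven nuclear translocation restores β-gal by complementation. Compounds titrated up to 46 uM final, 2 h at 37 °C; luminescence read.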
# [4] = biological target: Mitogen-activated protein kinase 10 (Mus musculus) (UniProt Q61831); experiment: JNK3 AlphaScreen Assay (AID 530; active means well fitted curve in either direction with a large enough effect, not every such curve was filed as active;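 further: kinase came from lysate of stimulated human HepG2 cells; signal reports phosphorylation of biotinylated GST-cJun 1-79 at Ser73 with 10 µM ATP; on the % scale 0 is the no-effect control and ±100 the full control effect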)
# Method in brief: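 Inhibitors reduce antibody binding to phosphorylated biotin-cJun, lowering AlphaScreen luminescence. Lysates from HepG2 cells pre-activated by IL-1beta plus TNF-alpha supplied JNK3; compounds were titrated.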
# [5] = biological target: 3',5'-cyclic-AMP phosphodiesterase 4B (Homo sapiens) (UniProt Q07343); experiment: qHTS Assay for Inhibitors of PDE-IV (AID 607; active means well fitted activation curve with a large enough effect in the main read-out, with a control signal flat, not every such curve was filed as active; further: % of control where 0% means no effect)
# Chain of 3',5'-cyclic-AMP phosphodiesterase 4B (Homo sapiens) (Q07343 whole entry, looked up): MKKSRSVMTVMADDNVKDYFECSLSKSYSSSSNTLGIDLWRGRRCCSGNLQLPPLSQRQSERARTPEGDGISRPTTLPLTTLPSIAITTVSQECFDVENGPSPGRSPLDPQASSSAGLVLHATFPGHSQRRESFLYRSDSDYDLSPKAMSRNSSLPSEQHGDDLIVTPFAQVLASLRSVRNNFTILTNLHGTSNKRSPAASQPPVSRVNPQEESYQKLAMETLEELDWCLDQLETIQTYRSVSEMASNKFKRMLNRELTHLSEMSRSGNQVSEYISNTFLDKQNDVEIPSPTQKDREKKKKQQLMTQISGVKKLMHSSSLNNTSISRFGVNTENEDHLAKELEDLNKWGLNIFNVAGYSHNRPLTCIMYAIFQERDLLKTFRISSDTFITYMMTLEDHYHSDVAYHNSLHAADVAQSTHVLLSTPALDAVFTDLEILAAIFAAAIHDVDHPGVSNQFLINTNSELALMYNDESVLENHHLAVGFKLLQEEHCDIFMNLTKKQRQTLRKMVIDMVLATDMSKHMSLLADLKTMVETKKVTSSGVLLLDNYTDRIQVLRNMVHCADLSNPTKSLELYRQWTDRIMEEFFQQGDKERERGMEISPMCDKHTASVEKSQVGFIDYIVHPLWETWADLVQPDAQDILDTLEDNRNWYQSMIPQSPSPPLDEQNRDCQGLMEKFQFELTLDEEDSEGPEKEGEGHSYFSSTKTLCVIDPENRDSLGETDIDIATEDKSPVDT
# Method in brief: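 Live HEK293 cells with a modified cyclic nucleotide-gated (CNG) channel report intracellular cAMP via membrane-potential dye fluorescence (ex 535/em 590 nm). Endogenous PDE-IV was targeted. Compounds were tested at up to 22.9 uM final; RO 20-1724 100 uM served as control.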
# [6] = biological target: Ubiquitin carboxyl-terminal hydrolase 1 (Homo sapiens) (UniProt O94782); experiment: Inhibitors of USP1/UAF1: Pilot qHTS (AID 504865);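 further: rhodamine fluorescence freed from ubiquitin-rhodamine substrate followed over time; top concentration of the series differs between compounds; on the % scale 0 is the no-effect control and ±100 the full control effect; nearly all actives have a fitted effect of over 35% in size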
# Chain of Ubiquitin carboxyl-terminal hydrolase 1 (Homo sapiens) (O94782 whole entry, looked up): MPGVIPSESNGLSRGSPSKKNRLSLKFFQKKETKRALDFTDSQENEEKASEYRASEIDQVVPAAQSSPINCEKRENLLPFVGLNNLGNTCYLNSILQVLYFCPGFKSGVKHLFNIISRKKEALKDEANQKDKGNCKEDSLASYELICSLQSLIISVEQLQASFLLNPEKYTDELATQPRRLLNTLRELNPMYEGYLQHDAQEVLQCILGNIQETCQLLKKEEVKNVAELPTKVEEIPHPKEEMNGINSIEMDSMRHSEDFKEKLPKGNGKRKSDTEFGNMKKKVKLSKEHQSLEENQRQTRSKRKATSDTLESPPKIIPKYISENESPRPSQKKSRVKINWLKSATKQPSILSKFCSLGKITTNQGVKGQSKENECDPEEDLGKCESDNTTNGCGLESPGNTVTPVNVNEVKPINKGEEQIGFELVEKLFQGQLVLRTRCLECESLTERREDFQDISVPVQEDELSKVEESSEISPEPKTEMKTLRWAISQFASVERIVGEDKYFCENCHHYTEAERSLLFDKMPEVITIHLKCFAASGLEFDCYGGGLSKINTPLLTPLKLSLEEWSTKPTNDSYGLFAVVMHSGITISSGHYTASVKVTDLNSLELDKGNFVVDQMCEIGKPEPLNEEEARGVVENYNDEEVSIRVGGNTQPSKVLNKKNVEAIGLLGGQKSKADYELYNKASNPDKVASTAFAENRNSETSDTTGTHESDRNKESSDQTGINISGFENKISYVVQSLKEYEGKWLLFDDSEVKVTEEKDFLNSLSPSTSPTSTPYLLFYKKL
# Method in brief: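 Enzyme-free wells gave the negative control, while test wells held 1nM USP1/UAF1 preincubated with compound for 15 min at room temperature. Ub-Rho at 150nM final started the reaction, and fluorescence at 480/540 nm was recorded kinetically.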
# [7] = Primary qHTS for small molecule stabilizers of the endoplasmic reticulum resident proteome: Secreted ER Calcium Modulated Protein (SERCaMP) assay (AID 1508630); further: on the % scale 0 is the no-effect control and ±100 the full control effect
# Method in brief: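 GLuc-SERCaMP-expressing SH-SY5Y cells, pretreated 16 h with compound, are challenged with thapsigargin to empty ER calcium stores; after 4 h, coelenterazine is added directly to the medium and luminescence is imaged.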
# [8] = biological target: Lysosomal acid glucosylceramidase (Homo sapiens) (UniProt P04062); experiment: Glucocerebrosidase-p2 (AID 348; in the data active means potency below about 10 µM; further: potency means the concentration at half of the fitted maximal effect); details: purified GBA, blue fluorogenic substrate, 40 min
# Chain of Lysosomal acid glucosylceramidase (Homo sapiens) (P04062 whole entry, looked up): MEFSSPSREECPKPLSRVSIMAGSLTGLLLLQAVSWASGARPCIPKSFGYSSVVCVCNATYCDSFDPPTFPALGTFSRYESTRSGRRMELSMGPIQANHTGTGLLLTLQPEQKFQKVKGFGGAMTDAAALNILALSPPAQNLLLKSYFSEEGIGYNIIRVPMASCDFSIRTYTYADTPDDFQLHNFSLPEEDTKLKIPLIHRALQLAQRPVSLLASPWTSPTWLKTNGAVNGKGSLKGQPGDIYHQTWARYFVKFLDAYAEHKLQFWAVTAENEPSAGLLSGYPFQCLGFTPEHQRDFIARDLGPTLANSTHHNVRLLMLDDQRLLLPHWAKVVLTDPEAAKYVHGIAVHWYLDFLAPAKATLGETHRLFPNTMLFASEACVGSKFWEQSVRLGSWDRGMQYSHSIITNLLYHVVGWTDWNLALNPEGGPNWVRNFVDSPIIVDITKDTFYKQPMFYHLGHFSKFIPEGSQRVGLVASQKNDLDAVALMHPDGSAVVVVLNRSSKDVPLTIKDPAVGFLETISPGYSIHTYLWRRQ
# Method in brief: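 Compounds titrated from 0.6 nM upwards against 0.2 nM enzyme in pH 5.9 citric acid/KH2PO4, taurocholate, tween-20; blue fluorogenic substrate 80 uM, 40 min room temperature, stopped and read Ex 365/Em 440 for AC50.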
# [9] = AP1 Signaling Pathway (AID 357; active means well fitted curve in either direction with a large enough effect, not every such curve was filed as active;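 further: ME-180 reporter cells stimulated with EGF at its EC50 level; on the % scale 0 is the no-effect control and ±100 the full control effect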); details: ME-180 AP-1-bla reporter, EGF-induced, beta-lactamase ratio, 5 h; at 7.69 µM (top of the series) unless noted
# Method in brief: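 Beta-lactamase reporter under AP-1 response element, ME-180 background. Stimulus: EC50 EGF. Compound exposure 5 h, 37 °C. Detection: CCF4, 2.5 h RT, 460/530 nm. Values: AC50 from titration.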
# [10] = NFAT Signaling Pathway (AID 444; active means well fitted curve in either direction with a large enough effect, not every such curve was filed as active;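 further: carbachol stimulus at about its EC50 of 1 µM final; on the % scale 0 is the no-effect control and ±100 the full control effect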); details: Jurkat NFAT-bla M1, carbachol, beta-lactamase ratio, 5 h; at 7.69 µM (top of the series) unless noted
# Method in brief: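 Jurkat cells carrying an NFAT-driven β-lactamase reporter and co-transfected muscarinic M1 receptor were treated with compound plus carbachol (1 uM final, an EC50 level) for 5 h at 37 °C. CCF4 loading followed for 1 h at RT; 460/530 nm ratio gave %activity.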
# [11] = Stat Signaling Pathway (AID 446; active means well fitted curve in either direction with a large enough effect, not every such curve was filed as active); details: ME-180 (cervical carcinoma) SIE beta-lactamase reporter, IL-6 stimulated, 5 h; at 7.69 µM (top of the series) unless noted
# Method in brief: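 IL-6/STAT signaling read in ME-180 cells via an SIE beta-lactamase reporter. Stimulus was 40 pM IL-6 (its AC50) for 5 hrs, so both activation and inhibition register.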
# [12] = biological target: Cytochrome P450 3A4 (Homo sapiens) (UniProt P08684); experiment: qHTS Assay for Inhibitors and Substrates of Cytochrome P450 3A4 (AID 884); further: nearly all actives have a fitted effect of over 50% in size; further: potency means the concentration at half of the fitted maximal effect
# Chain of Cytochrome P450 3A4 (Homo sapiens) (P08684 whole entry, looked up): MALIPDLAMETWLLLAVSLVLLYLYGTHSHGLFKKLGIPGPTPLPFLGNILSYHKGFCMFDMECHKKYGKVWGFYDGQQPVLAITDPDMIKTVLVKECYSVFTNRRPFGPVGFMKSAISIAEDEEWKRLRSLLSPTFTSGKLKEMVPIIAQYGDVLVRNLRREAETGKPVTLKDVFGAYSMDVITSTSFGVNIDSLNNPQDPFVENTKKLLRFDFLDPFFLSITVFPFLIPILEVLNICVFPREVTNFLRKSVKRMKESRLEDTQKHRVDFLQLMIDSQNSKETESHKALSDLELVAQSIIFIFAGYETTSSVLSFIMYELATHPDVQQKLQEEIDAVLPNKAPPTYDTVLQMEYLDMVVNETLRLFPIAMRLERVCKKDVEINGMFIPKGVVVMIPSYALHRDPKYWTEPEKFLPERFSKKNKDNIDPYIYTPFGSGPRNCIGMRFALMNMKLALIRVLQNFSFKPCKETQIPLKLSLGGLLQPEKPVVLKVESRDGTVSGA
# Method in brief: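 20 nM human CYP3A4 with 25 uM Luciferin-PPXE (at KM) in 200 mM KPO4, preincubated 10 min with compound; NADPH regeneration started a 60 min RT reaction. Luciferin detected by luminescence, normalized to 57 uM ketoconazole as full inhibition.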
# [13] = biological target: Cytochrome P450 3A4 (Homo sapiens) (UniProt P08684); experiment: qHTS Assay for Activators of Cytochrome P450 3A4 (AID 885); further: nearly all actives have a fitted effect of over 65% in size
# Method in brief: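 Quantitative HTS format: compounds preincubated with 20nM human CYP3A4 and Luciferin-PPXE substrate at KM, reaction started by NADPH regeneration, stopped after 60 min, luciferase luminescence read 20 min later.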
# [14] = qHTS Assay for Lipid Storage Modulators (AID 1519; calls by dose curve); details: Drosophila S3 cells, BODIPY lipid droplet/cell ratio, laser cytometry, cells loaded with oleic acid; for activity change, negative = inhibition: at 57.5 µM (top of the series)
# Method in brief: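 Cells seeded at 5,000 per well were treated with compounds over a concentration series and loaded with oleic acid (400 uM, as added). Lipid droplet fluorescence (488 nm excitation, 500-530 nm channel) was read by laser-scanning cytometry and normalized to 20 uM Triacsin C.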
# [15] = biological target: Rap guanine nucleotide exchange factor 3 (Homo sapiens) (UniProt O95398); experiment: Confirmatory qHTS for antagonist of cAMP-regulated guanine nucleotide exchange factor 3 (EPAC1) (AID 1645880); further: nearly all actives have a fitted effect of over 55% in size; further: potency means the concentration at half of the fitted maximal effect;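 on activity, negative = inhibition: plate controls were DMSO only for no effect and full effect of the ATA control for full effect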
# Method in brief: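 Nucleotide exchange uses 100 nM EPAC1, 250 nM RAP1B-BODIPY-GDP and 50 uM GDP, with compounds in a concentration-titration series. After 5 min at room temperature, fluorescence (480 nm ex/540 nm em) is read every 5 min for 30 min. Data are normalized to control ATA and DMSO.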
# [16] = biological target: Rap guanine nucleotide exchange factor 3 (Homo sapiens) (UniProt O95398); experiment: Confirmatory qHTS for agonist of cAMP-regulated guanine nucleotide exchange factor 3 (EPAC1) (AID 1645881);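 further: EPAC1 catalysed release of BODIPY-GDP from Rap1B seen as fluorescence loss; 100% = effect of cAMP agonist control; nearly all actives have a fitted effect of over 75% in size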
# [17] = biological target: Rap guanine nucleotide exchange factor 4 (Homo sapiens) (UniProt Q8WZA2); experiment: Confirmatory qHTS for agonist of cAMP-regulated guanine nucleotide exchange factor 4 (EPAC2) (AID 1645884);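 further: nucleotide exchange releases bodipy-GDP from Rap1 and this lowers its fluorescence; on the % scale 0 is the no-effect control and ±100 the full control effect; nearly all actives have a fitted effect of over 65% in size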
# Chain of Rap guanine nucleotide exchange factor 4 (Homo sapiens) (Q8WZA2 whole entry, looked up): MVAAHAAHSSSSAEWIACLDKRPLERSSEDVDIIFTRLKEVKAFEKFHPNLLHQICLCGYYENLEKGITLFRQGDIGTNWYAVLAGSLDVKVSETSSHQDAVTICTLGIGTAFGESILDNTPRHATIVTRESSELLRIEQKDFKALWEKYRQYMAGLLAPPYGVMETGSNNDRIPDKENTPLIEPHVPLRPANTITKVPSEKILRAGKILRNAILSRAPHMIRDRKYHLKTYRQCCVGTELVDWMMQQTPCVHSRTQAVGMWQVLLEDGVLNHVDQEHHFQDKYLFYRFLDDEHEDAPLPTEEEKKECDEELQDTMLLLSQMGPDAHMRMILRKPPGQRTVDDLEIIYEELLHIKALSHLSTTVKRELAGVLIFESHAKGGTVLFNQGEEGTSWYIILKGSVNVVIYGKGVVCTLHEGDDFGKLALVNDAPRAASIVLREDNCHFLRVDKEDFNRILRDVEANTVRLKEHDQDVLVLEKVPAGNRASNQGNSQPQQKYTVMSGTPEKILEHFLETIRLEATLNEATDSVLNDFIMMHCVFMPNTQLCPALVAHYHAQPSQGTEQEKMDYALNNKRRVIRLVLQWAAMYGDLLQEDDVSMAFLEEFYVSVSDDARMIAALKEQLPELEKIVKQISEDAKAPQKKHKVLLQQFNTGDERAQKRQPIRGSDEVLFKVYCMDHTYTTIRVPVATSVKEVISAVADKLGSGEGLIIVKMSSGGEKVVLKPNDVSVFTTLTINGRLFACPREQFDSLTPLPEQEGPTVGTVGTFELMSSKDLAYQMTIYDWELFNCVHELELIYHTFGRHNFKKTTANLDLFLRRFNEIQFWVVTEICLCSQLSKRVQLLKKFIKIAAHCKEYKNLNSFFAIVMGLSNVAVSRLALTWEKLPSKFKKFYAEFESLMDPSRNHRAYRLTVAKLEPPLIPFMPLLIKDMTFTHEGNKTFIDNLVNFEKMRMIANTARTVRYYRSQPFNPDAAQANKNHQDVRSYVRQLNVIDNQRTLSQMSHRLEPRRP
# [18] = biological target: Rap guanine nucleotide exchange factor 4 (Homo sapiens) (UniProt Q8WZA2); experiment: Confirmatory qHTS for antagonist of cAMP-regulated guanine nucleotide exchange factor 4 (EPAC2) (AID 1645885); further: nearly all actives have a fitted effect of over 25% in size; further: potency means the concentration at half of the fitted maximal effect
# [19] = Confirmation and Secondary Assay for Modulators of Hemoglobin Beta Chain Splicing at IVS2 654 locus (AID 910);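 further: per-well total GFP intensity by laser scanning cytometry after 2-day treatment; % of control where 0% means no effect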
# Method in brief: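 HeLa cells stably carrying EGFP interrupted by mutant beta-globin IVS2-654 intron (CMV-driven) were treated with compound for 2 days at 37C; corrected splicing was scored as total peak GFP intensity per well (488 nm excitation, 500-520 nm emission).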
# [20] = measured here: cell count channel max response
# [21] = measured here: lipid channel max response
smiles,measurement,setting,value
N[C@@H](C(=O)O)c1ccc(O)c(C(=O)O)c1,Potency,[1],inactive
same,Potency,[2],> 46 µM (inactive)
same,Potency,[3],> 46 µM (inactive)
same,Potency,[4],inactive
same,Potency,[5],inactive
same,Potency,[6],inactive
same,outcome,[7],inactive
COc1cccc(-c2cc(NCCc3c[nH]c4ccc(OC)cc34)ncn2)c1,Potency,[8],> 11.4 µM (inactive)
same,"activity change, negative = inhibition",[9],-7.38% (inactive)
same,"activity change, negative = inhibition",[10],-9.49% (inactive)
same,"activity, negative = inhibition",[11],-5.09% (inactive)
same,Potency,[2],> 46 µM (inactive)
same,Potency,[3],> 46 µM (inactive)
same,Potency,[5],inactive
same,Potency,[12],7.94 µM (active)
same,Potency,[13],inactive
same,"activity change, negative = inhibition",[14],7.02% (inactive)
same,max response,[14]; [20],8.88%
same,max response,[14]; [21],13.2%
same,Potency,[6],inactive
same,Potency,[15],inactive
same,Potency,[16],inactive
same,Potency,[17],inactive
same,Potency,[18],inactive
COC(=O)c1c(C)cc(OC(=O)c2c(C)cc(O)c(C=O)c2O)c(C)c1O,Potency,[19],inactive
same,"activity change, negative = inhibition",[14],-6.06% (inactive)
same,max response,[14]; [20],-15.4%
same,max response,[14]; [21],-19%
same,Potency,[6],inactive
COc1ccc(-n2c(=O)c(-c3ccc(Cl)cc3)nc3cnc(N4CCOCC4)nc32)cc1,Potency,[1],15800 nM (active)
same,"activity change, negative = inhibition",[10],23.6% (inactive)
same,"activity, negative = inhibition",[11],88.4% [activator] (active)
same,Potency,[2],> 9.22 µM (inactive)
same,Potency,[3],> 46 µM (inactive)
same,Potency,[4],inactive
same,Potency,[5],inactive
same,outcome,[7],inactive
Cc1ccccc1-c1ccc2ncnc(N(C)C)c2c1,Potency,[8],> 11.4 µM (inactive)
same,"activity change, negative = inhibition",[9],13.7% (inactive)
same,Potency,[1],631 nM (active)
same,"activity change, negative = inhibition",[10],7.63% (inactive)
same,"activity, negative = inhibition",[11],-4.62% (inactive)
same,Potency,[2],> 46 µM (inactive)
same,Potency,[3],> 46 µM (inactive)
same,Potency,[4],inactive
same,Potency,[13],inactive
same,"activity change, negative = inhibition",[14],1.72% (inactive)
same,max response,[14]; [20],-2.12%
same,max response,[14]; [21],-3.73%
same,Potency,[6],inactive
same,Potency,[15],inactive
same,Potency,[16],inactive
same,Potency,[17],inactive
same,Potency,[18],inactive
CC(C)(C)c1cc(C(=O)/C=C/c2ccc(C(=O)O)cc2)cc(C(C)(C)C)c1,Potency,[12],20 µM (active)
same,Potency,[13],inactive
same,outcome,[7],inactive
COc1ccc2[nH]cc(CCNc3ncnc4ccc(-c5ccc6c(c5)OCO6)cc34)c2c1,Potency,[8],> 11.4 µM (inactive)
same,Potency,[1],631 nM (active)
same,"activity change, negative = inhibition",[10],-23.8% (inactive)
same,"activity, negative = inhibition",[11],-24.8% (inactive)
same,Potency,[3],> 46 µM (inactive)
same,Potency,[4],inactive
same,Potency,[5],inactive
same,Potency,[12],2 µM (active)
same,Potency,[13],inactive
same,"activity change, negative = inhibition",[14],2.76% (inactive)
same,max response,[14]; [20],-4.39%
same,max response,[14]; [21],-5.39%
same,Potency,[6],inactive
same,Potency,[15],inactive
same,Potency,[16],inactive
same,Potency,[17],inactive
same,Potency,[18],inactive
NC(Cc1ccc(O)c(O)c1)C(=O)O (stereo not drawn),Potency,[12],inactive
same,Potency,[19],inactive
same,"activity change, negative = inhibition",[14],11.6% (inactive)
same,max response,[14]; [20],4.16%
same,max response,[14]; [21],20.4%
same,Potency,[15],1.4 µM (active)
same,Potency,[16],inactive
same,Potency,[17],inactive
same,Potency,[18],44.1 µM (active)
